Key:
Test in all cases: DAPPL (digital affinity profiling via proximity ligation, sequencing); 10 mM Tris-HCl pH 7.5, 50 mM NaCl, 1 mM DTT, 4% glycerol, room temperature, 30 min; GST-TFs on glutathione beads, 16-mer random dsDNA library, 0.1% formaldehyde crosslink after washing; high values mean tight binding
Details in all cases: protein: recombinant; tags: N-terminal GST; dsDNA, one strand shown
FLI1 = target: T1, FLI1 (Homo sapiens, UniProt Q01543 1-452)
T1 sequence: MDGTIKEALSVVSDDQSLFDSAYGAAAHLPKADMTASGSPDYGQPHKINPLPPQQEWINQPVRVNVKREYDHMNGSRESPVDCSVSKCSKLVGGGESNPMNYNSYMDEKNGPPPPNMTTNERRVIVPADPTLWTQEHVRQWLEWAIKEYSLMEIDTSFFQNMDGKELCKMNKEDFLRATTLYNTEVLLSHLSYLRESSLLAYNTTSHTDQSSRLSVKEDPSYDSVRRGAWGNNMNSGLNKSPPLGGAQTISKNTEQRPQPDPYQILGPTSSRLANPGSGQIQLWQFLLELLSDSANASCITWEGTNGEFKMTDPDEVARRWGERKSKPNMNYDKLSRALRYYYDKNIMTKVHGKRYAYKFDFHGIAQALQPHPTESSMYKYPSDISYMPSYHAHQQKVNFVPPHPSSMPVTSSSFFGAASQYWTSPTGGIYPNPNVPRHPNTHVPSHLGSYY
In short: (§1)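 Pools were built from human transcription factors expressed in yeast as GST fusions, captured on glutathione beads and DNA-barcoded, along with a tag-only sample. Incubation with 200 nmole of a 16-mer random double-stranded DNA library lasted 30 min at room temperature in Tris/NaCl/DTT/glycerol buffer, and was followed by washing, 0.1% formaldehyde crosslinking, proximity ligation, PCR amplification and Illumina NextSeq500 sequencing. Binding signal is the quotient of each hexamer's read frequency for a factor and its frequency for the tag-only sample.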

ELK1 = target: T2, ELK1 (Homo sapiens, UniProt P19419 1-428)
T2 sequence: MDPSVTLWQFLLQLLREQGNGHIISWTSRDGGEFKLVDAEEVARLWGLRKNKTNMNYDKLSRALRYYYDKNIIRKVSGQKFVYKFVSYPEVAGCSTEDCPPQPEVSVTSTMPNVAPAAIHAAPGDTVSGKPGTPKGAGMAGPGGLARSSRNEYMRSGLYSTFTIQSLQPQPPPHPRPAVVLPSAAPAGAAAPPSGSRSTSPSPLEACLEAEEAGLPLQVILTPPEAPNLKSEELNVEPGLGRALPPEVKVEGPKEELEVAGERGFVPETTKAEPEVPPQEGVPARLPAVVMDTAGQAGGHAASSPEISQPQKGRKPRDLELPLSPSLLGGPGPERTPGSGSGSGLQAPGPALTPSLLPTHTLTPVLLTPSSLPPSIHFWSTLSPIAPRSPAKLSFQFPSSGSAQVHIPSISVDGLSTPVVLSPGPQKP
In short: as §1

GABPA = target: T3, GABPA (Homo sapiens, UniProt Q06546 1-454)
T3 sequence: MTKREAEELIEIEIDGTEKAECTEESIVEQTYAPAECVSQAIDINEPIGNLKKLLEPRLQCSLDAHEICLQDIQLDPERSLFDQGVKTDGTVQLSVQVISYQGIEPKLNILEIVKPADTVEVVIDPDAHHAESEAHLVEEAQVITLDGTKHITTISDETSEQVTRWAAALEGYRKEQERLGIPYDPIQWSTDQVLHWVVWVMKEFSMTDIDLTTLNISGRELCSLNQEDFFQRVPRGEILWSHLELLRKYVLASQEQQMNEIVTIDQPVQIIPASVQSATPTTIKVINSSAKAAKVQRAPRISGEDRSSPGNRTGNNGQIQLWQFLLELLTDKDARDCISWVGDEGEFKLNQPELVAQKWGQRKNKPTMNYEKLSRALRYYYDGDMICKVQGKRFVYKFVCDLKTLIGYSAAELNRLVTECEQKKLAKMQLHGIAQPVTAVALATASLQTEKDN
In short: as §1

ERG = target: T4, ERG (Homo sapiens, UniProt P11308 1-479)
T4 sequence: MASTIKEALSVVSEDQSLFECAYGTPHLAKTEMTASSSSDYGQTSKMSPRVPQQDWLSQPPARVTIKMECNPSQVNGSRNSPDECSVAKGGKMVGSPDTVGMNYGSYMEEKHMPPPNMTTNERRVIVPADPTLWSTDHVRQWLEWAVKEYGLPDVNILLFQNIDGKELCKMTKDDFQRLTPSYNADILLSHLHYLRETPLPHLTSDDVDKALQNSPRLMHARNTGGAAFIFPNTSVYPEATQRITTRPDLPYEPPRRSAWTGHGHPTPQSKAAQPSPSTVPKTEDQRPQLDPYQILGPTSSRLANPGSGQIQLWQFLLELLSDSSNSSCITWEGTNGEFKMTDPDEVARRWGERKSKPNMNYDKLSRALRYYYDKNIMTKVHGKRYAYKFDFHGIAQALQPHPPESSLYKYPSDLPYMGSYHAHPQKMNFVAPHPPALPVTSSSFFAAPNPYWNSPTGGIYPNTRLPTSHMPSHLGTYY
In short: as §1

ELF1 = ELF1 (Homo sapiens, UniProt P32519 1-619)
In short: as §1

EHF = target: T5, EHF (Homo sapiens, UniProt Q9NZC4 1-300)
T5 sequence: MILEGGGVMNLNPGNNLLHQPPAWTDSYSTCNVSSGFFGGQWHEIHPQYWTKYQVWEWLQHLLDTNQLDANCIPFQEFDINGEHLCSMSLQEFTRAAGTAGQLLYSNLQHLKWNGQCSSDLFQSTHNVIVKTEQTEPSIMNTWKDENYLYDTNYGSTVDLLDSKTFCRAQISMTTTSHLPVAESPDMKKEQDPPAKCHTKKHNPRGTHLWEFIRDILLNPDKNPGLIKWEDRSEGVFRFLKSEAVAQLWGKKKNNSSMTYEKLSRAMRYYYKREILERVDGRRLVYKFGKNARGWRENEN
In short: as §1

SPI1 = SPI1 (Homo sapiens, UniProt P17947 1-270)
In short: as §1

SPIB = SPIB (Homo sapiens, UniProt Q01892 1-262)
In short: as §1

FEV = target: T6, FEV (Homo sapiens, UniProt Q99581 1-238)
T6 sequence: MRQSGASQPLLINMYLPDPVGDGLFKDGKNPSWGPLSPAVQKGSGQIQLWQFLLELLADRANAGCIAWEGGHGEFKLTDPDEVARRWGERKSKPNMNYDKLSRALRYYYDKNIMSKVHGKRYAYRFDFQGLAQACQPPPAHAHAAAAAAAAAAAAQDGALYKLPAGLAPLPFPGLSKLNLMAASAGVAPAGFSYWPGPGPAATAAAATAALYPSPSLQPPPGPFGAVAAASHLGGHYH
In short: as §1

ETV5 = ETV5 (Homo sapiens, UniProt P41161 1-510)
In short: as §1

ELF4 = ELF4 (Homo sapiens, UniProt Q99607 1-663)
In short: as §1

ETV2 = target: T7, ETV2 (Homo sapiens, UniProt O00321 1-342)
T7 sequence: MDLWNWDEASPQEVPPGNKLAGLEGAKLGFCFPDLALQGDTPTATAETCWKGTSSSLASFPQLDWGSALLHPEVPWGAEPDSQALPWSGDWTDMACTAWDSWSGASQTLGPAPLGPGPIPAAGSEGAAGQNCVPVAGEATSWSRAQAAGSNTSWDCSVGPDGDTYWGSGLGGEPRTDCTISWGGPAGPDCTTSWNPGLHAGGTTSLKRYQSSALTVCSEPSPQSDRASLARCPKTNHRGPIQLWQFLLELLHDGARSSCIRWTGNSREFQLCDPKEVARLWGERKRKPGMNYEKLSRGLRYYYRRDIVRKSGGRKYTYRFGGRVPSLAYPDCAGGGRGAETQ
In short: as §1

ELF3 = target: T8, ELF3 (Homo sapiens, UniProt P78545 1-371)
T8 sequence: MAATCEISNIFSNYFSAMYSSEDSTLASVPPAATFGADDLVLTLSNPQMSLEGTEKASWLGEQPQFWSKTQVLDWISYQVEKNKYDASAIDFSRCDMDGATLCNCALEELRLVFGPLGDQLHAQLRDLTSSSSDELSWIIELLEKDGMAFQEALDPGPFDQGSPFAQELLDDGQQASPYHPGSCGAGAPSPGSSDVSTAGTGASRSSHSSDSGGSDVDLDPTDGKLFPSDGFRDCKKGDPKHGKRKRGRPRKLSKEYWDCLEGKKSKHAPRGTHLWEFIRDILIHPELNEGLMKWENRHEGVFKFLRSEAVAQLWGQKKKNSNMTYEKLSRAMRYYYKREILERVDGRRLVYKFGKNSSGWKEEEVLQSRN
In short: as §1

ETV1 = ETV1 (Homo sapiens, UniProt P50549 1-477)
In short: as §1

ERF = target: T9, ERF (Homo sapiens, UniProt P50548 1-548)
T9 sequence: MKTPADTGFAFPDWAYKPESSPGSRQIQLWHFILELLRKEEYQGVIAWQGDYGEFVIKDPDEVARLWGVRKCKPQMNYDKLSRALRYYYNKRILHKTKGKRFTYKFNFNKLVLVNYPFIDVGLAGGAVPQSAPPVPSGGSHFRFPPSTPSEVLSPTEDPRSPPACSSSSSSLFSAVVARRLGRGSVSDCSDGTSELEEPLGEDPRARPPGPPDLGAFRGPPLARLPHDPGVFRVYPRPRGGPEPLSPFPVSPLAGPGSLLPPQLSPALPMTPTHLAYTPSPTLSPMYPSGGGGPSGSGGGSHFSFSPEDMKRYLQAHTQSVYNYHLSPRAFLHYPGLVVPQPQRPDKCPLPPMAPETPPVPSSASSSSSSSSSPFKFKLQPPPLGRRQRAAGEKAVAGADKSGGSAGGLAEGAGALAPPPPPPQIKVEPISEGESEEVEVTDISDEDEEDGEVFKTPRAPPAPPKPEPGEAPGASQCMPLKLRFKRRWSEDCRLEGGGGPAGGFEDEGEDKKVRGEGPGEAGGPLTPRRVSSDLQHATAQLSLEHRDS
In short: as §1

ETV3L = target: T10, ETV3L (Homo sapiens, UniProt Q6ZN32 1-361)
T10 sequence: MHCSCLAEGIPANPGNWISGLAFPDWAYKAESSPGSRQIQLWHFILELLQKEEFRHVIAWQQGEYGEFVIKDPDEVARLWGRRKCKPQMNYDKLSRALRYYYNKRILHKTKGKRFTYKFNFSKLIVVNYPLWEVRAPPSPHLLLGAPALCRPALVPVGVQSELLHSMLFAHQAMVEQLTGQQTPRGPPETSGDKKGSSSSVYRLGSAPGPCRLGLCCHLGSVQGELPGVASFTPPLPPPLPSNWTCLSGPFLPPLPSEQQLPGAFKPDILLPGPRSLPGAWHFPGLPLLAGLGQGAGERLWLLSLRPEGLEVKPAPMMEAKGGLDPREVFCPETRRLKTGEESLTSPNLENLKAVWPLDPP
In short: as §1

ETS2 = target: T11, ETS2 (Homo sapiens, UniProt P15036 1-469)
T11 sequence: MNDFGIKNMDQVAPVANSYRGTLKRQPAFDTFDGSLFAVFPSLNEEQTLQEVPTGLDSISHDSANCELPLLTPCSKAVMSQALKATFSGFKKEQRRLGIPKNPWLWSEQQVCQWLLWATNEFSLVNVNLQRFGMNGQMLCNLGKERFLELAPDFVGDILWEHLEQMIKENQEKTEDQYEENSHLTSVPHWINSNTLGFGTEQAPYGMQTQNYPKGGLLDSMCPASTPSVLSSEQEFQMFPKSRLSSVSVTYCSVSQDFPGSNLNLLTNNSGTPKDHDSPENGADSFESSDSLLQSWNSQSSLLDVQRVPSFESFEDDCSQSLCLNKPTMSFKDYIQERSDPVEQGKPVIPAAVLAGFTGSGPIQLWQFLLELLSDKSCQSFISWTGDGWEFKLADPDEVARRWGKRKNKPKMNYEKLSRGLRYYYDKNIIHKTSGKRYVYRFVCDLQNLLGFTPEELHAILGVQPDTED
In short: as §1

ETV7 = target: T12, ETV7 (Homo sapiens, UniProt Q9Y603 1-341)
T12 sequence: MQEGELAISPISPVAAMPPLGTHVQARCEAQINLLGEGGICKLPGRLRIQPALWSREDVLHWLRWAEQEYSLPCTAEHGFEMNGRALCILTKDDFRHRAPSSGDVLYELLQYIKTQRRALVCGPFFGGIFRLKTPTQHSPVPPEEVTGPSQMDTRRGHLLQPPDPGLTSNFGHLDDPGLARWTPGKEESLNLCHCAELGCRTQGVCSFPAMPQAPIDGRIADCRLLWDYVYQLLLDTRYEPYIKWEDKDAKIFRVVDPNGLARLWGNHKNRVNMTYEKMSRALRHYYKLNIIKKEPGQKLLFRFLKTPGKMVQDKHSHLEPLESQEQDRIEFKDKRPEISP
In short: as §1

ETV3 = target: T13, ETV3 (Homo sapiens, UniProt P41162-2 1-143)
T13 sequence: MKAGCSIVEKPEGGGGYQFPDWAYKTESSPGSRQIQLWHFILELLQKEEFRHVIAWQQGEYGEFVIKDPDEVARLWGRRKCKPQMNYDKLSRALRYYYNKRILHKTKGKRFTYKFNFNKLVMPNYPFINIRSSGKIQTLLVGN
In short: as §1

ETV6 = ETV6 (Homo sapiens, UniProt P41212 1-452)
In short: as §1

Chain of ETV1 (P50549 whole entry): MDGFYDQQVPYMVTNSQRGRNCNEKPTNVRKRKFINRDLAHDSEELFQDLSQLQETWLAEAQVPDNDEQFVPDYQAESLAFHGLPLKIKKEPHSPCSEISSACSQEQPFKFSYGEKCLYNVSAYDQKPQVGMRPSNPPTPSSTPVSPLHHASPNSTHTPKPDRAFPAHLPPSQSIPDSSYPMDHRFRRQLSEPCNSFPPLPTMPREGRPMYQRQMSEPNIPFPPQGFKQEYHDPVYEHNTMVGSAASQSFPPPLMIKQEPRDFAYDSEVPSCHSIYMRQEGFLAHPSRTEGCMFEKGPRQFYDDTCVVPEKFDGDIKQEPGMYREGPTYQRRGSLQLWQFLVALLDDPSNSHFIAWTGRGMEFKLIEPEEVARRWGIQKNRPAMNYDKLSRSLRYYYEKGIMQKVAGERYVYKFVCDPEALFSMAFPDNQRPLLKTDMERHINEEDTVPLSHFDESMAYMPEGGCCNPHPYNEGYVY
Chain of SPIB (Q01892 whole entry): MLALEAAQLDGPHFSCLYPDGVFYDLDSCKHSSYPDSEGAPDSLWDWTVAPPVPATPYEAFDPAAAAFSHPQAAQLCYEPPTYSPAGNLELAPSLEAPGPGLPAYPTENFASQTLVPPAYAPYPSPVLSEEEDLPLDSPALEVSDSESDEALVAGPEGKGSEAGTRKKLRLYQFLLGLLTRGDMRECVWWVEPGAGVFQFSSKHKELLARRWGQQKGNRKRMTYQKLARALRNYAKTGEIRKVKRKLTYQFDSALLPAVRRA
Chain of ELF4 (Q99607 whole entry): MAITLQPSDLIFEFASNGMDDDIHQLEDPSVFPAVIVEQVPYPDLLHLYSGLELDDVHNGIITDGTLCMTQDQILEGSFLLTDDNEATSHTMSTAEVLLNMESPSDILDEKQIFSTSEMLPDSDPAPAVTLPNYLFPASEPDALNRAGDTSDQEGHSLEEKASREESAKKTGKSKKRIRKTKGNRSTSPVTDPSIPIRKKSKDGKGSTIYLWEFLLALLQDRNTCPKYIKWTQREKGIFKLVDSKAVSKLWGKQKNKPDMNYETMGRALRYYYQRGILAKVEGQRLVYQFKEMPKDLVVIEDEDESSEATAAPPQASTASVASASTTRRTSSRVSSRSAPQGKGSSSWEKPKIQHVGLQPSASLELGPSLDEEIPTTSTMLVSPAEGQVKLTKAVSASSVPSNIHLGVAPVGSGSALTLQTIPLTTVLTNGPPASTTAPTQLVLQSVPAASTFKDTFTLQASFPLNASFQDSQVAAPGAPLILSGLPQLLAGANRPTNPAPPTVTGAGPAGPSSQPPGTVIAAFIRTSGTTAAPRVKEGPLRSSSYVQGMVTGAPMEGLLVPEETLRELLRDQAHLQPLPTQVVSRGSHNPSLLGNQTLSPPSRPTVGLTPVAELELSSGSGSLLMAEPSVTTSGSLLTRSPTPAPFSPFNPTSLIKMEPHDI
Chain of ETV6 (P41212 whole entry): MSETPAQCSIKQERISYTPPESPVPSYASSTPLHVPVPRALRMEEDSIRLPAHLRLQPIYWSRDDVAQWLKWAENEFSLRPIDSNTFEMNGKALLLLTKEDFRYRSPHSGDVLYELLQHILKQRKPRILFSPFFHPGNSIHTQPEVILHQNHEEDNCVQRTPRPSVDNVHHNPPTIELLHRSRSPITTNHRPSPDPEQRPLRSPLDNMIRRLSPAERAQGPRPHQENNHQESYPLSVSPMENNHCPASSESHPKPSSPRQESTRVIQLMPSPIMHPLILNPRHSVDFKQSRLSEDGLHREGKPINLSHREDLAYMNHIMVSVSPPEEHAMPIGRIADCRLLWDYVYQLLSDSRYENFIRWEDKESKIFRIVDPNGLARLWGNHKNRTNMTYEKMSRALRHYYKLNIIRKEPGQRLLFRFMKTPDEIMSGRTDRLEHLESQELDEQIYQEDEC
Chain of ETV5 (P41161 whole entry): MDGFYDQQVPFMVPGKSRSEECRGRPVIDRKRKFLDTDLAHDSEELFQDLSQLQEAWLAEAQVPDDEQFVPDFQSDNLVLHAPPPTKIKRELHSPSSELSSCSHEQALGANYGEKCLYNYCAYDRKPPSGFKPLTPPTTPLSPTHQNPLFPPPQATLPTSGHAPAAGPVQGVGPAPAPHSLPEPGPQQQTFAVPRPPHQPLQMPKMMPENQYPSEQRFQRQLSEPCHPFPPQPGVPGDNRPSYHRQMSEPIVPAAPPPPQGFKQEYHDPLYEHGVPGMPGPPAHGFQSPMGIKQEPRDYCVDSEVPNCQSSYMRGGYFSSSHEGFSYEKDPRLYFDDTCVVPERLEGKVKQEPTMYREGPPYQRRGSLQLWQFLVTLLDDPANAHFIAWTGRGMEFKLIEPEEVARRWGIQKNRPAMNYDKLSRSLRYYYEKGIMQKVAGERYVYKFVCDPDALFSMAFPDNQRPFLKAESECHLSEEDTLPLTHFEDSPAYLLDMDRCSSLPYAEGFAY
Chain of ELF1 (P32519 whole entry): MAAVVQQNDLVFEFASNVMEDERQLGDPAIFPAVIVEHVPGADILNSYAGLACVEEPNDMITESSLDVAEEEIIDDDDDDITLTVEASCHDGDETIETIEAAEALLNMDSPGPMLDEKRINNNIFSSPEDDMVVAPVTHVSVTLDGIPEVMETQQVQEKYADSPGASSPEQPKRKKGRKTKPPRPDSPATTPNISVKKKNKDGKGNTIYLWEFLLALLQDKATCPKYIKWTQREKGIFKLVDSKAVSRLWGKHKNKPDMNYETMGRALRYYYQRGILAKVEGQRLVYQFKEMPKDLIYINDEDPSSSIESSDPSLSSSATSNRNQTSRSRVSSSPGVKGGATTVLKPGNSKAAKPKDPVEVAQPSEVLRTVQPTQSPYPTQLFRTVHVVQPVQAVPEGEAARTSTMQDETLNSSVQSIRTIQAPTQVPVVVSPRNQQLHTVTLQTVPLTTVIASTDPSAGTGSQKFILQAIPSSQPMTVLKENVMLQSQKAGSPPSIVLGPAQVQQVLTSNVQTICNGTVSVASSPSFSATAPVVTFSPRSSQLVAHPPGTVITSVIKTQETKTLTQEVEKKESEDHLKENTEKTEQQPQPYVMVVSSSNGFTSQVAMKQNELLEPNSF

CCCCCC
binding signal (FLI1): 1.03 fold enrichment (6-mer frequency, TF over GST control) | binding signal (ELK1): 1.04 fold enrichment (6-mer frequency, TF over GST control) | binding signal (GABPA): 1.08 fold enrichment (6-mer frequency, TF over GST control) | binding signal (ERG): 1.07 fold enrichment (6-mer frequency, TF over GST control) | binding signal (ELF1): 1.08 fold enrichment (6-mer frequency, TF over GST control) | binding signal (EHF): 1.06 fold enrichment (6-mer frequency, TF over GST control) | binding signal (SPI1): 1.07 fold enrichment (6-mer frequency, TF over GST control) | binding signal (SPIB): 1.1 fold enrichment (6-mer frequency, TF over GST control) | binding signal (FEV): 1.03 fold enrichment (6-mer frequency, TF over GST control) | binding signal (ETV5): 1.09 fold enrichment (6-mer frequency, TF over GST control) | binding signal (ELF4): 1.16 fold enrichment (6-mer frequency, TF over GST control) | binding signal (ETV2): 1.26 fold enrichment (6-mer frequency, TF over GST control) | binding signal (ELF3): 1.28 fold enrichment (6-mer frequency, TF over GST control) | binding signal (ETV1): 1.11 fold enrichment (6-mer frequency, TF over GST control) | binding signal (ERF): 1.05 fold enrichment (6-mer frequency, TF over GST control) | binding signal (ETV3L): 1.07 fold enrichment (6-mer frequency, TF over GST control) | binding signal (ETS2): 1.1 fold enrichment (6-mer frequency, TF over GST control) | binding signal (ETV7): 1.13 fold enrichment (6-mer frequency, TF over GST control) | binding signal (ETV3): 1.14 fold enrichment (6-mer frequency, TF over GST control) | binding signal (ETV6): 1.06 fold enrichment (6-mer frequency, TF over GST control)

Reference: article PMC7862700, “An all-to-all approach to the identification of sequence-specific readers for epigenetic DNA modifications on cytosine”
